Assay results: PubChem BioAssay (Tox21)
Inconclusive results are not listed. Calls of active or inactive are those of the source. Unless noted, the call rests on the fitted dose curve.

Tests used:
[1] = Nuclear factor erythroid 2-related factor 2/antioxidant responsive element (Nrf2/ARE) small molecule agonists: qHTS cell viability counter screen in human keratinocytes (AID 1919968; active means well fitted curve in the direction sought with a large enough effect in the repeat runs; an effect the other way counts as inactive or inconclusive; further: nearly all actives have a fitted effect of over 55% in size; further: potency means the concentration at half of the fitted maximal effect)
In short: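 After a 5 h attachment period, ARE-reporter keratinocytes were dosed with compounds in DMSO and then cultured 23 h at 37 C. Cell viability came from CellTiter-Fluor signal read after a further 1 h.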

[2] = Nuclear factor erythroid 2-related factor 2/antioxidant responsive element (Nrf2/ARE) small molecule agonists: luciferase reporter gene qHTS assay in human keratinocytes (AID 1919969); further: nearly all actives have a fitted effect of over 35% in size; further: potency means the concentration at half of the fitted maximal effect
[3] = biological target: Gonadotropin-releasing hormone receptor (Homo sapiens) (UniProt P30968); test: Human gonadotropin-releasing hormone receptor (GnRHR) small molecule agonists, calcium flux assay in GnRHR-HEK293 cells (AID 1920063); further: nearly all actives have a fitted effect of over 35% in size
In short: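 We seeded human GnRHR-expressing HEK293 cells for 18 hours, loaded them with calcium dye for an hour at 37 C, added test compounds, and recorded fluorescence intensity kinetically for three minutes.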

[4] = biological target: KiSS-1 receptor (Homo sapiens) (UniProt Q969F8); test: Human kisspeptin (KISS1R) small molecule agonists, calcium flux assay in KISS1R-HEK293 cells (AID 1920064; active means well fitted curve in the direction sought with a large enough effect in the repeat runs; an effect the other way counts as inactive or inconclusive)
In short: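 Kinetic calcium assay, 1 s sampling over 3 min at Ex/Em 480/540, in HEK293 cells engineered with human KISS1R; compounds delivered in DMSO after 1 h dye loading.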

[5] = G protein-coupled receptor (GPCR) small molecule agonists, calcium flux assay: HEK293 wild type cell line counter screen (AID 1920065)
In short: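 Calcium-sensitive dye, loaded 1 h at 37 C into cells cultured 18 h, reports compound-evoked calcium release as fluorescence (Ex/Em 480/540), measured over 3 min. Agonist mode; 15-point titrations, triplicate.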

[6] = p53 small molecule agonists, cell-based qHTS assay with human liver microsomes (AID 1963577);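 further: p53 response element beta-lactamase reporter cells with liver microsomes plus NADPH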
In short: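 HLM-supplemented p53RE-bla reporter assay: 16 h compound exposure at 37 C, microsomes and NADPH each 0.5 mg/mL final, read by fluorescence intensity.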

[7] = p53 small molecule agonists, cell-based qHTS assay with rat liver microsomes (AID 1963578)
In short: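 Quantitative HTS of the Tox21 10K library: p53RE-bla cells, rat liver microsomes plus NADPH at 0.5 mg/mL final each, 16 h at 37 C, beta-lactamase fluorescence detection.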

[8] = p53 small molecule agonists, cell-based qHTS assay with human liver microsomes: qHTS cell viability counter screen (AID 1963579); further: nearly all actives have a fitted effect of over 45% in size; further: potency means the concentration at half of the fitted maximal effect
In short: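 Viability of p53RE-bla cells is measured as CellTiter-Glo luminescence following a 16 h, 37 C incubation with compound, liver microsomes from human donors and NADPH.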

[9] = p53 small molecule agonists, cell-based qHTS assay with rat liver microsomes: qHTS cell viability counter screen (AID 1963580); further: nearly all actives have a fitted effect of over 45% in size
In short: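 p53RE-bla HCT-116 cells were exposed 16 h at 37 C to compounds with rat liver microsomes (0.5 mg/mL) and NADPH (0.5 mg/mL). Viability was measured in the same wells as ATP content by CellTiter-Glo luminescence.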

[10] = biological target: 5-hydroxytryptamine receptor 2A (Homo sapiens) (UniProt P28223); test: 5-hydroxytryptamine receptor 2A (HTR2A) small molecule agonists, cell-based qHTS assay (AID 1963587); further: nearly all actives have a fitted effect of over 30% in size
In short: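 CHO cells stably expressing human HTR2A, plated 18 h, loaded with calcium dye 1 h at 37 C. Agonist mode: compounds added and intracellular calcium fluorescence recorded kinetically for 2 min at 1 sec intervals.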

[11] = biological target: Muscarinic acetylcholine receptor M1 (Homo sapiens) (UniProt P11229); test: Cholinergic receptor muscarinic 1 (CHRM1) small molecule antagonists, cell-based qHTS assay (AID 1963588); further: nearly all actives have a fitted effect of over 40% in size; further: potency means the concentration at half of the fitted maximal effect
In short: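 CHRM1-CHO calcium-flux assay, antagonist mode. Cells were seeded 18 h, dye-loaded 1 h at 37 C and given compound for 5 min at RT, then acetylcholine was added at 50nM. FDSS fluorescence was read 3 min; 15 concentrations, three runs.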

[12] = biological target: Muscarinic acetylcholine receptor M1 (Homo sapiens) (UniProt P11229); test: Cholinergic receptor muscarinic 1 (CHRM1) small molecule agonists, cell-based qHTS assay (AID 1963589); further: nearly all actives have a fitted effect of over 35% in size
In short: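 Measures agonist-induced intracellular calcium rise. Stable human CHRM1 CHO line, 1 h dye load at 37 C, compounds from DMSO, kinetic fluorescence read.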

[13] = cAMP Responsive Elements (CRE) small molecule agonists, cell-based qHTS assay (AID 1963590)
In short: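 A CRE-responsive beta-lactamase reporter in HEK 293T cells was used. Treatment ran 3 h at 37 C; detection used LiveBLAzer B/G FRET substrate for 2 h at room temperature.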

[14] = cAMP Responsive Elements (CRE) small molecule antagonists, cell-based qHTS assay (AID 1963591; active means well fitted inhibition curve with a large enough effect in the signal ratio in the repeat runs, not every such curve was filed as active; the % refers to the signal ratio; further: potency means the concentration at half of the fitted maximal effect)
In short: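 HEK293T cells carrying a CRE-driven beta-lactamase reporter receive compound and NKH477 (0.25 uM final) for 3 h. Fluorescence from LiveBLAzer B/G FRET substrate is read after 2 h at room temperature.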

[15] = biological target: Beta-2 adrenergic receptor (Homo sapiens) (UniProt P07550); test: Adrenergic beta2 receptor (ADRB2) small molecule antagonists, cell-based qHTS assay (AID 1963592); further: series mostly up to about 92 µM; nearly all actives have a fitted effect of over 50% in size
In short: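 Cells (CHO, stable ADRB2 overexpression) incubated 18-20hr at 37C; compounds added from DMSO; agonist mix (1nM isoproterenol, 100uM IBMX, 25uM Ro-20-1724) added; 0.5hr RT; d2-cAMP and anti-cAMP-cryptate added; 1hr RT; 665/615 nm read.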

[16] = biological target: D(2) dopamine receptor (Homo sapiens) (UniProt P14416); test: Dopamine D2 receptor (DRD2) small molecule agonists, cell-based qHTS assay (AID 1963594); further: nearly all actives have a fitted effect of over 35% in size
In short: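 HEK293 cells stably expressing human DRD2, pre-treated with PDE inhibitor Ro20-1724 (0.1 mM final) and compound 10 min at room temperature, then stimulated with NKH477 (200nM […]) for 30 min. cAMP read by HTRF (665/620 nm).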

[17] = biological target: D(2) dopamine receptor (Homo sapiens) (UniProt P14416); test: Dopamine D2 receptor (DRD2) small molecule antagonists, cell-based qHTS assay (AID 1963595; active means well fitted inhibition curve with a large enough effect in the signal ratio in the repeat runs, with a control signal flat; the % refers to the signal ratio; further: potency means the concentration at half of the fitted maximal effect)
In short: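 HTRF cAMP read-out at 665 and 620 nm emission (340 nm excitation). Antagonist mode: compounds were tested against 12 nM quinpirole in DRD2-HEK293 cells, with 200 nM NKH477 raising cAMP and 0.1 mM Ro20-1724 blocking its breakdown.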

[18] = p53 small molecule agonists, cell-based qHTS assay: qHTS cell viability counter screen (AID 1963581); further: nearly all actives have a fitted effect of over 45% in size
In short: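 Following 5 h attachment, HCT-116 p53RE-bla cells took up compound for 16 h at 37 C; the reporter was read with B/G FRET substrate (2 h RT), and viability then via CellTiter-Glo ATP luminescence.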

[19] = p53 small molecule agonists, cell-based qHTS assay (AID 1963582; active means well fitted activation curve with a large enough effect in the signal ratio in the repeat runs, not every such curve was filed as active; the % refers to the signal ratio)
In short: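 In this cell-based concentration-response screen, a p53 response element drives beta-lactamase; cells received DMSO-borne compounds after 5 h culture and were incubated a further 16 h before FRET substrate development.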

[20] = biological target: 5-hydroxytryptamine receptor 2A (Homo sapiens) (UniProt P28223); test: 5-hydroxytryptamine receptor 2A (HTR2A) small molecule antagonists, cell-based qHTS assay (AID 1963586); further: nearly all actives have a fitted effect of over 45% in size
In short: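 Antagonist-mode intracellular calcium assay: DOI (4 nM) added after 5 min compound pre-incubation at room temperature to dye-loaded HTR2A-CHO cells. Fluorescence followed for 3 min, sampled every second.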
On the % scale 0 is the no-effect control and ±100 the full control effect.

5-hydroxytryptamine receptor 2A (Homo sapiens), sequence (P28223 whole entry, looked up): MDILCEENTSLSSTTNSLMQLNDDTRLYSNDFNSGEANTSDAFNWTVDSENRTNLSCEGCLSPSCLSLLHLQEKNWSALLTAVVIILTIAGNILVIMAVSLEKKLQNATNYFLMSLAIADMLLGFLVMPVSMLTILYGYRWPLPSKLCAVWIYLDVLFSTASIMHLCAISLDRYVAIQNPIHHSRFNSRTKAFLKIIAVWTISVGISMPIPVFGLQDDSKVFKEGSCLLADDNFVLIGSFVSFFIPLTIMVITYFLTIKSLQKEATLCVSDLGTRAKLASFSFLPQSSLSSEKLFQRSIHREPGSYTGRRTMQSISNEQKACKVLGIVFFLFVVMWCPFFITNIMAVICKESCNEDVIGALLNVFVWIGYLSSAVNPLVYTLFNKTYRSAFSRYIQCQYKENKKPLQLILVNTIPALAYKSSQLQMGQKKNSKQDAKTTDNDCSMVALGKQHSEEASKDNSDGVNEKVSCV
KiSS-1 receptor (Homo sapiens), sequence (Q969F8 whole entry, looked up): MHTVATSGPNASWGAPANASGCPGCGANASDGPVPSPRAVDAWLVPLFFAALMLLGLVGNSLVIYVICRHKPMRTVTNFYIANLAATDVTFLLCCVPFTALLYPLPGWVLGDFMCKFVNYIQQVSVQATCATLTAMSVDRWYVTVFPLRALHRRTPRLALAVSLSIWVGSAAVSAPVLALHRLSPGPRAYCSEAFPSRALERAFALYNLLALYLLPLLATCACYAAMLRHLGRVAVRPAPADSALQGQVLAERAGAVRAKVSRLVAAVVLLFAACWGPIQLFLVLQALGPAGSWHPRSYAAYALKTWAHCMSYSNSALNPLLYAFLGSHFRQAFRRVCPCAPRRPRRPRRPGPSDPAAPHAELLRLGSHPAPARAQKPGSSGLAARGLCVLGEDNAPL
Beta-2 adrenergic receptor (Homo sapiens), sequence (P07550 whole entry, looked up): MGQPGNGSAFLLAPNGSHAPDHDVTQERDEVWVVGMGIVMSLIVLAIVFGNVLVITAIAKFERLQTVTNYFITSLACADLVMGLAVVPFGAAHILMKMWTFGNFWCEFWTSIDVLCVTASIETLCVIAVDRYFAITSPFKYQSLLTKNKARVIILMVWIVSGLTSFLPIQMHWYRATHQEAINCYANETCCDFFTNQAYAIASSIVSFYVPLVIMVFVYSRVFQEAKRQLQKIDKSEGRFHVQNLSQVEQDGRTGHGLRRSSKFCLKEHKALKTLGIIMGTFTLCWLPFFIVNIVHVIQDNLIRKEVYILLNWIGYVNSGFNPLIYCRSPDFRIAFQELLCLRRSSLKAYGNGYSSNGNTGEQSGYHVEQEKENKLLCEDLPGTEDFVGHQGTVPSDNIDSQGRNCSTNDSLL
Gonadotropin-releasing hormone receptor (Homo sapiens), sequence (P30968 whole entry, looked up): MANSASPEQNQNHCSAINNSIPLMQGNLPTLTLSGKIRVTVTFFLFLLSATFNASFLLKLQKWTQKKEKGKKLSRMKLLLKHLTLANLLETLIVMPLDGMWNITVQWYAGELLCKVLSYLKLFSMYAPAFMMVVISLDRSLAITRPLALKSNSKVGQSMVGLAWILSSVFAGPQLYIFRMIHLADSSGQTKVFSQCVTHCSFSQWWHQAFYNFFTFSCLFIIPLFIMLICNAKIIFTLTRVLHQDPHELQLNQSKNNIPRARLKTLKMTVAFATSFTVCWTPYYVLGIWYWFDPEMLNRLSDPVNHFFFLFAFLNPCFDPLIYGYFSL
D(2) dopamine receptor (Homo sapiens), sequence (P14416 whole entry, looked up): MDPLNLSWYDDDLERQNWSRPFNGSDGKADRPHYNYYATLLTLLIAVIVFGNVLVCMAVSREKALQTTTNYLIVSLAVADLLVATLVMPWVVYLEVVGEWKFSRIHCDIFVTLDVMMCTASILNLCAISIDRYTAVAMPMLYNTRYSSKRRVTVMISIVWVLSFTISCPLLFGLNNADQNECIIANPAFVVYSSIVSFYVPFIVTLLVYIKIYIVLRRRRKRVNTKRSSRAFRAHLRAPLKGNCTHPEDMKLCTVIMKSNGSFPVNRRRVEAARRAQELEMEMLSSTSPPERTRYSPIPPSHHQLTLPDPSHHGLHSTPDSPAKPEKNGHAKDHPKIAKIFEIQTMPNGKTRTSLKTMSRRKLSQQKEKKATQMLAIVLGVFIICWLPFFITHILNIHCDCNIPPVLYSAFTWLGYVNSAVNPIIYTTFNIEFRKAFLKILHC
Muscarinic acetylcholine receptor M1 (Homo sapiens), sequence (P11229 whole entry, looked up): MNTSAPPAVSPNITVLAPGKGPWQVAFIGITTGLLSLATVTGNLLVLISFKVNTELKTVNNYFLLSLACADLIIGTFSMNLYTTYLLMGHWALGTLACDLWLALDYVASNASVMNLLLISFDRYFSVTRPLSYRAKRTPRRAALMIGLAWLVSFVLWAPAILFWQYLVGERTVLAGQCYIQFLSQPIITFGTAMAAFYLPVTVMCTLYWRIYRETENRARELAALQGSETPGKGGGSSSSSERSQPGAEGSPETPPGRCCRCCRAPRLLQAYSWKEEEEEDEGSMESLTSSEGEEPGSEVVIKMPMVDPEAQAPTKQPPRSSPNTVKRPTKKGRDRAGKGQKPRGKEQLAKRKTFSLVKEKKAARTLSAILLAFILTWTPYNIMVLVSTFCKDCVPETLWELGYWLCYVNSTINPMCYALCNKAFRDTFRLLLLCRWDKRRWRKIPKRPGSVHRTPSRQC

O=C(NC(Cc1cc(=O)[nH]c2ccccc12)C(=O)O)c1ccc(Cl)cc1 (configuration not stated)
inactive: Potency [1] | Potency [2] | Potency [3] | outcome [4] | outcome [5] | Potency [6] | Potency [7] | Potency [8] | Potency [9] | Potency [10] | Potency [11] | Potency [12] | Potency [13] | Potency [14] | Potency [15] | Potency [16] | Potency [17]

CC(=O)C(C)=O
inactive: Potency [1] | Potency [2] | Potency [3] | outcome [4] | outcome [5] | Potency [6] | Potency [7] | Potency [8] | Potency [18] | Potency [19] | Potency [20] | Potency [10] | Potency [11] | Potency [12] | Potency [13] | Potency [14] | Potency [15] | Potency [16]

C=C(C)CCCC
inactive: Potency [1] | Potency [2] | Potency [3] | outcome [4] | outcome [5] | Potency [6] | Potency [7] | Potency [8] | Potency [18] | Potency [19] | Potency [20] | Potency [10] | Potency [11] | Potency [12] | Potency [13] | Potency [14] | Potency [15] | Potency [16] | Potency [17]

Nc1c(N=Nc2ccc(-c3ccc(N=Nc4cc(S(=O)(=O)O)c5ccccc5c4N)cc3)cc2)cc(S(=O)(=O)O)c2ccccc12
active: Potency [1] 30.6 µM
inactive: Potency [2] | Potency [3] | outcome [4] | outcome [5] | Potency [6] | Potency [7] | Potency [8] | Potency [9] | Potency [20] | Potency [11] | Potency [12] | Potency [13] | Potency [14]

CC(CC1c2ccccc2CCc2ccccc21)CN(C)C (configuration not stated)
inactive: Potency [1] | Potency [2] | Potency [3] | outcome [4] | outcome [5] | Potency [6] | Potency [7] | Potency [8] | Potency [9] | Potency [10] | Potency [12] | Potency [13] | Potency [14] | Potency [15] | Potency [16]
active: Potency [11] 0.0365 µM

N#Cc1cc2ccccc2c2ccccc12
inactive: Potency [1] | Potency [2] | Potency [3] | outcome [4] | outcome [5] | Potency [6] | Potency [7] | Potency [8] | Potency [9] | Potency [20] | Potency [10] | Potency [12] | Potency [13] | Potency [14] | Potency [15] | Potency [16] | Potency [17]

CN[C@@H]1[C@H](O)[C@H](NC)[C@H]2O[C@@]3(O)C(=O)C[C@@H](C)O[C@H]3O[C@@H]2[C@H]1O
inactive: Potency [1] | Potency [2] | Potency [3] | outcome [4] | outcome [5] | Potency [6] | Potency [7] | Potency [8] | Potency [9] | Potency [13] | Potency [14] | Potency [15] | Potency [16] | Potency [17]

CCCCCCCCCCCCCCCCCl
inactive: activity change, negative = cytotoxicity [1] -5.35% [at 19 µM] | activity, positive = activation [2] -7.33% [at 19 µM] | activity change [3] 0.762% [at 11.8 µM, active compounds read high] | activation [4] 2.27% [at 15.8 µM] | activation [5] 0.033% [at 11.8 µM] | activation [6] 1.18% [at 13.5 µM] | activation [7] 0.0918% [at 13.6 µM] | activity change, negative = cytotoxicity [8] 0.42% [at 13.5 µM] | activity change, negative = cytotoxicity [18] -1.41% [at 13.5 µM] | activation [19] 0.101% [at 13.5 µM] | activity, negative = inhibition [20] 12.6% [at 12.7 µM] | activation [10] -4.65% [at 15.9 µM] | activity, negative = inhibition [11] -6.96% [at 12.6 µM] | activation [12] -0.468% [at 15.8 µM] | activation [13] -1.81% [at 19 µM] | activity change, negative = inhibition [14] -10.5% [at 18.9 µM] | activity change, negative = inhibition [15] -9.7% [at 19 µM] | activation [16] -1.48% [at 19 µM] | activity change, negative = inhibition [17] 2.16% [at 18.9 µM]

CCCCCCCCCOC(=O)c1ccc(O)cc1
inactive: Potency [2] | Potency [3] | outcome [4] | outcome [5] | Potency [6] | Potency [7] | Potency [9] | Potency [20] | Potency [11] | Potency [12] | Potency [13] | Potency [15] | Potency [16]
active: Potency [1] 26.9 µM | Potency [8] 18 µM | Potency [14] 21.4 µM

CN1CCN(CCCN2c3ccccc3Sc3ccc(C(F)(F)F)cc32)CC1
active: Potency [1] 29.8 µM | Potency [17] 0.0298 µM
inactive: Potency [2] | Potency [3] | outcome [4] | outcome [5] | Potency [6] | Potency [7] | Potency [8] | Potency [9] | Potency [15] | Potency [16]

COc1cc(C)ccc1C(C)C
inactive: Potency [1] | Potency [2] | Potency [3] | outcome [4] | outcome [5] | Potency [6] | Potency [7] | Potency [8] | Potency [18] | Potency [19] | Potency [20] | Potency [10] | Potency [11] | Potency [12] | Potency [13] | Potency [14] | Potency [15] | Potency [16] | Potency [17]

Nc1cc([N+](=O)[O-])cc(Cl)c1O
inactive: Potency [1] | Potency [2] | Potency [3] | outcome [4] | outcome [5] | Potency [6] | Potency [7] | Potency [8] | Potency [18] | Potency [19] | Potency [20] | Potency [10] | Potency [11] | Potency [12] | Potency [13] | Potency [14] | Potency [15] | Potency [16] | Potency [17]

Cc1nc(-c2ccc(OCC(C)C)c(C#N)c2)sc1C(=O)O
active: Potency [2] 0.0531 µM
inactive: Potency [1] | Potency [3] | outcome [4] | outcome [5] | Potency [6] | Potency [7] | Potency [8] | Potency [9] | Potency [20] | Potency [10] | Potency [11] | Potency [12] | Potency [17]

CC1=CC(O)CC(C)(C)C1 (configuration not stated)
inactive: Potency [1] | Potency [2] | Potency [3] | outcome [4] | outcome [5] | Potency [6] | Potency [7] | Potency [8] | Potency [18] | Potency [19] | Potency [20] | Potency [10] | Potency [11] | Potency [12] | Potency [13] | Potency [14] | Potency [15] | Potency [16] | Potency [17]

c1ccc(CCCc2ccccn2)cc1
inactive: Potency [1] | Potency [2] | Potency [3] | outcome [4] | outcome [5] | Potency [6] | Potency [7] | Potency [8] | Potency [18] | Potency [19] | Potency [20] | Potency [10] | Potency [11] | Potency [12] | Potency [13] | Potency [14] | Potency [15] | Potency [16] | Potency [17]
